HCMV antiviral – inhibitors of human cytomegalovirus | HFF cells, HCMV-luciferase reporter, 72 h; hits give low values | activity change, negative = inhibition, % at 57.5 µM | hit rate 4.5% among 410,000 | AID 1259415; in the data active means activity change below about -60%; inconclusive means no clear call, values can overlap the other calls; inactive means above about -39%
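Compounds were evaluated in HFFs infected with an HCMV luciferase reporter virus (MOI 1 PFU/cell). Luciferase in lysates collected 72 h post infection served as the replication measure.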
Giardia FBPA inh – inhibitors of Giardia lamblia fructose-1,6-bisphosphate aldolase | purified Giardia FBPA | Potency, µM (top dose mostly 59.6 µM), inactives show top-dose activity, negative = inhibition, actives largely listed as inhibitors | hit rate 0.71% among 290,000; further: potency means the concentration at half of the fitted maximal effect; nearly all actives have a fitted effect of over 55% in size
Target sequence (A8B2U2 whole entry, looked up): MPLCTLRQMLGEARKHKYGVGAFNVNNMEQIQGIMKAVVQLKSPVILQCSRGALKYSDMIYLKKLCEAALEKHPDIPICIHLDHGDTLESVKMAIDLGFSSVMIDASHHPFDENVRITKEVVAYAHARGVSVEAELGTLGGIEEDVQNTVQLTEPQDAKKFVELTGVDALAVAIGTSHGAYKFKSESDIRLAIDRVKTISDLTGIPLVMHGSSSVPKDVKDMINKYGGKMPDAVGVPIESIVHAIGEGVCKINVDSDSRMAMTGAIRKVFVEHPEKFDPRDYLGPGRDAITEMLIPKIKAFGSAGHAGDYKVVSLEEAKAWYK
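Giardia FBPA (40 nM reagent) was preincubated 10 min at RT with compound (up to 57.5 uM final), then substrate plus GAPDH/TPI/NAD/arsenate coupling system with diaphorase/resazurin was added; resorufin fluorescence (525/598 nm) was read after 20 min.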
Vaccinia Venus – inhibitors of vaccinia virus (Venus reporter); Vaccinia virus Venus reporter expression, fluorescence; Potency, µM (titrated, usually from 36.5 µM), inactives show top-dose activity change, negative = inhibition, hits mostly inhibitors; hit rate 0.46% among 330,000; calls by dose curve; tested in A549 cells; further: potency means the concentration at half of the fitted maximal effect; nearly all actives have a fitted effect of over 30% in size
FMDV inh – antivirals against foot and mouth disease virus; AID 1159524; Potency, µM (top dose mostly 57.9 µM), inactives show at the top dose activity change, negative = inhibition, usual class: inhibitors; FMDV antiviral cell-based qHTS; hit rate 1.2% among 410,000; calls by dose curve; tested in HEK293T cells; further: read-out not given here; potency means the concentration at half of the fitted maximal effect; nearly all actives have a fitted effect of over 45% in size
VACV mCherry inh – vaccinia inhibition (mCherry reporter); Vaccinia virus mCherry reporter infection, fluorescence; Potency, µM (top dose mostly 36.5 µM), inactives show at the highest dose activity change, negative = inhibition, most hits filed as inhibitors; hit rate 0.63% among 310,000; calls by dose curve; tested in A549 cells; further: potency means the concentration at half of the fitted maximal effect; nearly all actives have a fitted effect of over 35% in size
HCV inhibitor – inhibitors of hepatitis C virus infection. Huh7.5.1 HCVcc-Cre infection, luciferase reporter, 44 h. Potency, µM (top dose mostly 41.8 µM), without a hit: at the highest dose activity change, negative = inhibition, hits mostly inhibitors. hit rate 3.4% among 340,000. AID 651820; further: potency means the concentration at half of the fitted maximal effect
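Infectious HCV cell culture screen: compound-treated cells (1,000/well, pre-plated 4 h) are infected with HCVcc-Cre at roughly 0.5 moi and grown 44 h. Infection is quantified by luciferase signal after 15 min substrate incubation at room temperature.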
* hit, by the source's call; i = inactive; ? = inconclusive; · = no result given; + = active, no number; [ ] = another dose, or the depositor's remark. The list is not random: actives were taken first. Their share in the collection is about 7.5%. Unless noted, the call rests on the fitted dose curve; in most records, active means well fitted curve in the direction sought with a large enough effect; inconclusive means small, poorly fitted or top-dose-only effect, or another doubt; inactive means no such curve, though single readings can be large; an effect the other way counts as inactive or inconclusive. On the % scale 0 is the no-effect control and ±100 the full control effect.

SMILES	HCMV antiviral	Giardia FBPA inh	Vaccinia Venus	FMDV inh	VACV mCherry inh	HCV inhibitor
FC(F)(F)c1cc(-c2ccccc2)nc(-n2cc(Cl)cn2)n1	-60.1*	-0.3%	·	?	·	?
C[C@@H]1[C@H](O)C[C@@]23COC(=O)C2=CCC[C@@H]3[C@@]1(C)CC/C(=C/CO)CO	-7.5	·	-5.2%	-7.2%	i	20.3%
CCOc1ccc(CCNC(=O)c2cc3ccccn3n2)cc1OCC	9.7	6.2%	-14.9%	?	-14.9%	12.6µM*
NC(Cc1ccccc1)C(O)c1ccco1 (stereo not given)	·	0.0%	·	·	·	·
O=C1NC(=O)N2CCSC2(Cc2ccccc2)N1 (stereo not given)	-98.4*	·	-11.2%	1.1%	?	22.1%
Cc1ccc(OCc2nnc(NC(=O)c3ccco3)s2)c(C)c1	-105.2*	4.2%	-6.2%	·	i	20.8%
Fc1ccc(-c2cc(C(F)(F)F)nc(NCc3cccs3)n2)cc1	71.7	-3.0%	-20.8%	?	i	-8.9%
CNC(=O)c1c(NC(=O)c2ccc(N3C(=O)CCC3=O)cc2)sc2c1CCC(C)C2 (stereo not given)	35.7	·	-8.1%	-13.7%	i	·
CCOC(=O)c1c(NC(NC(=O)CF)C(Cl)(Cl)Cl)sc2c1CCCC2 (stereo not given)	-11.5	-1.9%	-2.4%	-17.4%	-19.1%	?
CN(C)CCNc1cccc2sc3ccc(O)cc3c(=O)c12	-3.6	·	?	-15.7%	?	·
CCCNC(=O)CN1C(=O)c2ccccc2Sc2ncccc21	10.5	-2.0%	-0.4%	11.2%	-11.6%	26.3%
COCCc1ncc(CN2CCC(C(=O)Nc3cccc(-c4cscn4)c3)CC2)cn1	-15.3	0.8%	·	?	·	?
Cc1nnc(NC(=O)c2ccc(S(=O)(=O)N3CC(C)OC(C)C3)cc2)o1 (stereo not given)	14.0	11.6%	-9.2%	-6.6%	-1.3%	20.8%
COc1ccc(S(=O)(=O)N2CCCC(C(=O)NCc3cccnc3)C2)cc1OC (stereo not given)	-13.1	·	-5.9%	-14.1%	-4.5%	?
CC(C)[C@@H](C(=O)NC1CCN(Cc2ccccc2)CC1)N1C(=O)N2CCc3c([nH]c4ccccc34)[C@@]2(C)C1=O	-65.2*	-6.4%	-20.3%	-27.7%	-21.0%	-52.2%
COC(=O)c1c(NC(=O)c2ccccc2)sc2c1CC(C)(C)NC2(C)C	30.4	4.3%	0.0%	-15.8%	17.1%	7.7%
NS(=O)(=O)c1ccc(NC(=O)N2c3ccccc3Sc3ccccc32)cc1	-63.5*	14.0%	-23.2%	·	-28.0%	-6.0%
CCCCc1cc(=O)oc2cc(C)cc(OCC(=O)N3CCC(C(=O)O)(c4ccccc4)CC3)c12	0.8	20.5%	-3.1%	-17.4%	6.5%	11.1%
COc1ccc(/C=C2\SC(=S)N(CCC(=O)N(CCO)Cc3ccccc3)C2=O)cc1OC	-98.8*	0.9%	·	?	·	?
COc1ccc(C)c2sc(N(CCCN(C)C)C(=O)c3ccc(S(=O)(=O)N4CCc5ccccc5C4)cc3)nc12	-97.8*	·	?	?	?	?
C[C@H](CO)NC(=O)c1nc[nH]c1C(=O)N[C@H](C)c1ccccc1	-8.1	·	-13.9%	-26.2%	-5.8%	·
CC(CN1CCC(n2nccc2NC(=O)CCCc2ccccc2)CC1)c1ccccc1 (stereo not given)	·	·	·	-18.2%	·	?
COc1ccc(NC(=O)C2(C)CCN2C2Cc3ccccc3C2)cc1OC (stereo not given)	12.4	·	-13.9%	-18.0%	i	·
CC/C(=C\c1ccc(N(C)C)cc1)c1ccncc1	-23.5	·	-22.4%	-21.9%	-19.7%	?
CCCCN(C)C(=O)c1cc2cc3ccc(OC)cc3nc2s1	50.1	-6.0%	·	-50.7%	·	11.2µM*
SMILES	HCMV antiviral	Giardia FBPA inh	Vaccinia Venus	FMDV inh	VACV mCherry inh	HCV inhibitor
CC12CC(c3ccccc3O1)N(C(=O)c1ccco1)C(=S)N2c1ccc(F)cc1 (stereo not given)	58.7	-3.7%	?	0.0%	?	2.82µM*
COc1ccc(/C=C/C(=O)Nc2ccc(N3CCOCC3)cc2)cc1	?	-0.7%	-19.6%	-19.3%	-25.5%	-22.7%
CC(C)Cn1c(N)c(C(=O)COC(=O)[C@H](C)NC(=O)c2ccccc2Cl)c(=O)n(C)c1=O	-23.3	·	-15.3%	-8.8%	i	2.8%
Cc1cc(SCC(=O)N/N=C/c2ccc(O)c(O)c2O)c(C)cc1Br	-25.6	3.54µM*	?	-29.7%	12.6µM*	?
Oc1ccccc1-c1nnc(SCCN2CCOCC2)n1Cc1ccccc1	-63.9*	0.3%	?	60.1%	?	?
CN(C)c1ccc(/C=C/N2C=CCc3c2ccc2ccccc32)cc1	·	·	i	·	i	·
COc1ccc(/C=C2\SC(=S)N(CCC(=O)N3CCOCC3)C2=O)cc1	-10.8	·	?	26.9%	-28.3%	-27.0%
Cn1cnc(S(=O)(=O)N2CCCC(C(=O)NCc3ccccc3)C2)c1 (stereo not given)	17.9	·	-2.8%	10.8%	-7.1%	·
Cc1ccc(-n2c(SCC(=O)N3CCCCC3)nc(O)c(Cc3ccccc3)c2=O)cc1	-28.3	·	·	-4.2%	·	7.5%
Cc1noc(NS(=O)(=O)c2cccc3c(N(C)C)cccc23)c1C	·	-16.4%	·	-7.7%	·	·
CCSc1ncc(Cl)c(C(=O)Nc2ccc(S(=O)(=O)N3CCC(C)CC3)cc2)n1	?	·	-19.8%	?	?	·
O=C(NCCCN1CCOCC1)c1ccc2c(c1)N(Cc1cccc(Cl)c1)C(=O)c1ccccc1S2	-89.0*	·	?	-21.0%	-30.0%	·
COCCn1c(SCCCC(=O)c2ccc(Br)cc2)nnc1-c1ccncc1	-70.8*	6.4%	-18.1%	?	-27.2%	7.94µM*
O=C1CC(c2ccccc2)CC(O)=C1C=NCc1ccccc1Cl (stereo not given)	-81.1*	-20.5%	?	·	?	-24.4%
CCC(=O)Nc1ccc(NC(=S)NC(=O)c2cc3ccccc3o2)cc1	-25.6	-4.3%	-0.8%	6.9%	-9.1%	8.2%
CN1C(=O)C(O)(C2CCCCCC2=O)c2ccccc21 (stereo not given)	19.0	-10.3%	·	-5.2%	·	2.0%
COc1ccc(-n2c(C)cc(/C=C/c3nc(O)c([N+](=O)[O-])c(=O)[nH]3)c2C)cc1	-61.5*	-0.7%	2.3%	1.2%	11.2%	6.7%
Cc1cc(=O)n2ccccc2c1C#N	7.0	0.6%	·	0.0%	·	7.7%
COc1ccc(-c2csc3ncnc(NCCO)c23)cc1	-86.6*	-0.3%	·	?	·	?
COc1cccc(NC(=O)CCNC(=O)Cn2cnc3ccccc3c2=O)c1	11.5	·	8.2%	-12.5%	1.0%	·
O=C(CSCc1nc2ccccc2[nH]1)N1CCN(c2cccc(Cl)c2)CC1	-27.0	15.3%	·	35.5µM*	·	-3.7%
COc1cc(/C=C2\SC(=S)N(N(C)c3ccccc3)C2=O)ccc1O	-101.1*	-4.0%	·	-2.8%	·	34.6%
